Hit rate of the full screen: of about 310,000 compounds, about 2,600 (0.84%) were called active.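 The calls were made as follows: active = B-score over 3 SD under the library average, and starting fluorescence ratio not unusually high; inactive = the rest.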 The sample as a whole holds a higher share of actives than the screen did.
Each compound was assayed against High affinity choline transporter 1 (Homo sapiens) (UniProt Q9GZV3) (assay: inhibitors of human choline transporter CHT (AID 488975;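 as to B-score: choline stimulus applied at its EC90 after an EC20 pre-addition; B-score computed on integrated fluorescence ratio after choline addition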)). Settings: CHT-expressing cells, membrane potential dye, choline response, at 10 µM; active compounds read low.
High affinity choline transporter 1 (Homo sapiens), sequence (Q9GZV3 whole entry, looked up): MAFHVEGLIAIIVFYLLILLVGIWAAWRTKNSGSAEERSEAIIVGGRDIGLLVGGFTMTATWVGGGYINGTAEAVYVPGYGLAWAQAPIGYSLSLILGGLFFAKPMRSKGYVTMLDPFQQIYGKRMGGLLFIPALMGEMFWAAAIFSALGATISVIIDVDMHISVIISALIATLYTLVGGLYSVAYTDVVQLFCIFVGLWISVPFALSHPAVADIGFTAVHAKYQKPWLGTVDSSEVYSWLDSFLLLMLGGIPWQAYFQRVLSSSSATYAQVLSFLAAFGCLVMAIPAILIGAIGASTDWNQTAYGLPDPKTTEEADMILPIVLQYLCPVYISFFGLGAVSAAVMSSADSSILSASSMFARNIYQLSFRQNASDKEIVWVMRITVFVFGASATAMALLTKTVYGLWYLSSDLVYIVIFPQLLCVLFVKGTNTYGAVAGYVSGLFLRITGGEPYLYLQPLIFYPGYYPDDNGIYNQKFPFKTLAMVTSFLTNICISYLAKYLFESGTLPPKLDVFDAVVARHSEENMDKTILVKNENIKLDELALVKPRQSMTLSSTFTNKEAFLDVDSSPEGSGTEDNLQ
`O=C(Nc1ccc(F)c(Cl)c1)C1CCN(S(=O)(=O)c2cccnc2)CC1` was tested, and the B-score was -5.54 (active). `CCOC(=O)c1c(C)oc2cc(Sc3ccccc3)c(O)c(O)c12` was tested, and the B-score was “inactive”. With `Cc1nn(CC(=O)NCC2CCCO2)c(=O)c2cc3ccccc3n12` (configuration not stated) the B-score was -5.7 (active). With `COc1ccccc1C(CNC(=O)c1cccc(NS(=O)(=O)c2ccc(Br)cc2)c1)N(C)C` (configuration not stated) the B-score was “inactive”. For `Cc1cc(C)c(S(=O)(=O)NCC(c2ccc3c(c2)OCO3)N2CCOCC2)c(C)c1` (configuration not stated), the B-score was “inactive”. In the case of `COC(=O)CN1C(C)=Nc2ccc(Br)cc2C1c1ccccc1` (configuration not stated), the B-score is reported as -5.31 (active). With `O=C(O/N=C(/c1ccccc1)c1ccncc1)c1ccccc1[N+](=O)[O-]` the B-score was -5.03 (active). In the case of `CCC1CCCCN1CCCNC(=O)Cn1nc(-c2ccccc2)ccc1=O` (configuration not stated), the B-score is reported as “inactive”. For `COc1ccc(CCNC(=O)C(=O)NCC2CCCN2S(=O)(=O)c2cccs2)cc1OC` (configuration not stated), the B-score was “inactive”. With `O=C(NCCc1ccc2c(c1)OCCO2)c1cc2ccccc2o1` the B-score was -5.1 (active). In the case of `Cc1ccc(-c2cc(C(=O)NC3CCN(Cc4ccccc4)CC3)c3ccccc3n2)cc1`, the B-score is reported as “inactive”. For `CNC(=O)c1ccc2nc(NC(C)=O)sc2c1`, the B-score was “inactive”. For `CCC(C)Sc1nnc(-c2c[nH]c3ccccc23)n1CCOC` (configuration not stated), the B-score was “inactive”. With `Oc1ccccc1N1CCN(c2ncnc3sc(-c4ccccc4)cc23)CC1` the B-score was “inactive”. `O=C(Nc1cccc(C(F)(F)F)c1)c1ccc(N2CCNCC2)c([N+](=O)[O-])c1` was tested, and the B-score was “inactive”. `CC(C)Cn1c(CN(Cc2ccccc2)Cc2ccccc2)nc2c1c(=O)n(C)c(=O)n2C` was tested, and the B-score was “inactive”. With `COc1ccc(C(=O)NC(C)c2nccs2)cc1OC1CCN(C(C)C)CC1` (configuration not stated) the B-score was -5.22 (active). In the case of `CC1CCN(C(=O)CN(c2ccc(Oc3ccccc3)cc2)S(C)(=O)=O)CC1`, the B-score is reported as -5.53 (active). With `Cc1ccc(C)c(-c2nnc(NC(=O)CS(=O)(=O)c3ccccc3)o2)c1` the B-score was “inactive”. `C=CCOc1cccc(C2C(C(=O)c3ccc(C)o3)=C(O)C(=O)N2CCCn2ccnc2)c1` (configuration not stated) was tested, and the B-score was “inactive”. `COC(=O)c1ccccc1NC(=O)CSc1nc2c(c(=O)[nH]1)CCC2` was tested, and the B-score was “inactive”. In the case of `CC1(C)CC(=O)c2sc(N)nc2C1`, the B-score is reported as “inactive”. With `CC(C)C[C@H](CO)Nc1nc(N(C)c2cccc(Cl)c2)c2ncn(C(C)C)c2n1` the B-score was “inactive”. `COc1ccc(OC)c(NC(=O)c2cccc(S(=O)(=O)N3CCN(C(C)=O)CC3)c2)c1` was tested, and the B-score was “inactive”. For `Brc1cnc2ccccc2c1N1CCCCC1`, the B-score was “inactive”. In the case of `Cc1c(Cl)cccc1NC(=O)Nc1ccc(C(=O)N2CCCC2)cc1`, the B-score is reported as “inactive”. With `Cc1ccccc1N1CC(C(=O)Nc2ccc(S(=O)(=O)N3CCCC3)cc2)CC1=O` (configuration not stated) the B-score was “inactive”. For `Cc1cccc(C)c1-n1c(C)cc(/C=C2\C(=O)NN(c3ccccc3)C2=O)c1C`, the B-score was “inactive”. With `COc1cc(OC)cc(C(=O)NCCCn2ccnc2)c1` the B-score was “inactive”. With `O=C(NCCC1CCCCN1S(=O)(=O)c1ccc(F)cc1)C(=O)NC1CC1` (configuration not stated) the B-score was “inactive”. In the case of `CCN(CC(=O)Nc1c(F)cccc1F)C(=O)c1ccc(-c2ccccc2)cc1`, the B-score is reported as “inactive”. In the case of `O=S(=O)(Nc1ccccn1)c1cccc(S(=O)(=O)c2ccc(Cl)cc2)c1`, the B-score is reported as “inactive”. For `CCCCCCCN=C(C)c1ccccc1O`, the B-score was “inactive”. For `FC(F)(F)c1ccc2c3n(nc2c1)CCN=C3c1ccc(Cl)cc1`, the B-score was “inactive”. In the case of `CCCN(CC(=O)Nc1ccccc1OC)C(=O)CCC(=O)c1ccc(F)cc1`, the B-score is reported as “inactive”. In the case of `COc1ccccc1/C=N/Nc1nc(C)c(C(C)=O)s1`, the B-score is reported as “inactive”. `O=C1N[C@@H](Cc2ccccc2)C(=O)N2[C@H]1C[C@]1(Br)c3ccccc3N(S(=O)(=O)c3ccccc3)[C@H]21` was tested, and the B-score was “inactive”. In the case of `Nc1cc(N2CCCCCC2)c2nonc2c1[N+](=O)[O-]`, the B-score is reported as -7.12 (active). With `Cc1ccc(Cl)c(OCC(=O)N(C)CC(=O)Nc2ccc(N3CCOCC3)cc2)c1` the B-score was “inactive”. `Cc1ccc(C(=O)CSc2ccccc2C(=O)O)cc1` was tested, and the B-score was “inactive”. With `CCOc1ccc(NS(=O)(=O)c2ccc(C(=O)NCC(c3ccccc3OC)N3CCCC3)cc2)cc1` (configuration not stated) the B-score was “inactive”. In the case of `COc1ccc(C(=O)NNC(=S)NC(=O)c2ccccc2[N+](=O)[O-])cc1`, the B-score is reported as “inactive”. In the case of `CCN(CC)c1ccc(/C=N/NC(=O)c2cnccn2)c(O)c1`, the B-score is reported as -5.95 (active). `CCC(CC)C(=O)N1CC(=O)Nc2ccc(Br)cc2C1c1ccccc1` (configuration not stated) was tested, and the B-score was “inactive”. For `Cc1onc(-c2ccccc2Cl)c1C(=O)N(Cc1ccc(N(C)C)cc1)C(C)C`, the B-score was “inactive”. For `Cc1ccc(S(=O)(=O)N2CCN(C(=O)Cc3sc(C)nc3-c3ccc(F)cc3)CC2)c(C)c1`, the B-score was “inactive”. In the case of `CCc1cc2c(NC3CCCC3)ncnc2s1`, the B-score is reported as “inactive”. `O=C1c2cccc3cccc(c23)C(=O)N1CCCCCc1n[nH]c(=S)o1` was tested, and the B-score was -5.24 (active). `COc1cc(C(=O)NCC(=O)NCCSc2ccc(Br)cc2)cc(OC)c1OC` was tested, and the B-score was “inactive”. `COc1ccc(C(=O)O)cc1S(=O)(=O)NCc1cccnc1` was tested, and the B-score was “inactive”. With `CCN1C(=O)[C@H]2[C@@H](c3ccc(-c4ccc(OC)cc4)cc3)N[C@@](Cc3ccccc3)(C(=O)OC)[C@H]2C1=O` the B-score was “inactive”. `O=c1c2ccccc2nnn1CSc1nnnn1-c1ccccc1` was tested, and the B-score was “inactive”. For `O=S(=O)(Nc1ccc(Cl)cn1)c1cnc(Cl)c(Br)c1`, the B-score was -8.67 (active). `COc1ccccc1NC(=O)C(C)OC(=O)c1ccc(-n2cnnn2)cc1` (configuration not stated) was tested, and the B-score was “inactive”. For `COc1ccc([C@@H]2[C@@H]3C(=O)N(C(C)(C)C)C(=O)[C@@H]3[C@]3(Cc4ccccc4)C(=O)N(c4cccc(Br)c4)C(=O)N23)cc1`, the B-score was “inactive”. In the case of `Cc1cc(OC(C)C(=O)Nc2ccc(S(=O)(=O)Nc3onc(C)c3C)cc2)cc(C)c1Cl` (configuration not stated), the B-score is reported as -4.96 (active). In the case of `Cc1cc(S(=O)(=O)Nc2ccc(C(=O)NCC(c3ccco3)N3CCCC3)cc2)ccc1F` (configuration not stated), the B-score is reported as “inactive”. `OCc1ccc(-c2ccccc2)c(-c2ccccc2)c1` was tested, and the B-score was “inactive”. With `CCOC(=O)N1CCN(C(=O)CN(c2ccc(C)c(C)c2)S(=O)(=O)c2ccccc2)CC1` the B-score was “inactive”. `CN(CC(=O)NCc1cccnc1)S(=O)(=O)c1cc(Cl)ccc1Cl` was tested, and the B-score was “inactive”. With `COc1ccc(C2=NOC(Cn3nc(C(=O)NCc4ccc5c(c4)OCO5)cc3-c3ccccc3)C2)cc1` (configuration not stated) the B-score was “inactive”. `Cc1ccc2nc(SCC(=O)Nc3cccc4ccccc34)nc(=O)n2c1` was tested, and the B-score was “inactive”. In the case of `COc1ccc(Cc2nnc(SCC(=O)Nc3ccc(C)c(Cl)c3)[nH]c2=O)cc1`, the B-score is reported as “inactive”. For `Cc1oc2cc(Br)c(O)c(Br)c2c1C(=O)c1ccccc1`, the B-score was “inactive”. In the case of `OCCCNc1nc(-c2ccccc2)c2cc(Cl)ccc2n1`, the B-score is reported as “inactive”. For `C#CCOCCOCCOCCNc1nc(N2CCN(C(=O)Cn3cc(CCCCN)nn3)CC2)nc(N2CCN(C(=O)[C@H](CCCCN)n3cc(CCC(=O)O)nn3)CC2)n1`, the B-score was “inactive”. In the case of `CCN(C(=O)CSc1ncnc2c1cnn2-c1ccccc1)C1CCS(=O)(=O)C1` (configuration not stated), the B-score is reported as “inactive”. In the case of `Cc1ccccc1NC(=O)COc1cccc2c1CCNC2=O`, the B-score is reported as “inactive”. `O=C(Nc1ccn(Cc2ccccc2)n1)c1n[nH]c([N+](=O)[O-])c1Cl` was tested, and the B-score was -5.17 (active). `Cc1ccccc1OCC(=O)NNC(=O)c1ccc(-n2cncn2)c([N+](=O)[O-])c1` was tested, and the B-score was “inactive”. `CCN(CC)c1ccc(S(=O)(=O)N2CCCCC2)cc1NC(=O)C1=COCCO1` was tested, and the B-score was “inactive”. For `O=C(NC1CCCCC1)c1ccc2c(=O)n(CC3CCCO3)c(=O)[nH]c2c1` (configuration not stated), the B-score was “inactive”. For `CCc1ccc2c(c1)C(c1ccc([N+](=O)[O-])cc1)=NNC(c1ccccc1)=N2`, the B-score was “inactive”. For `CC(=O)c1c(C)[nH]c(C(=O)COC(=O)CCOc2ccc(C)cc2)c1C`, the B-score was “inactive”. In the case of `CNC(=O)NC(=O)C(C)N1CCN(C/C=C/c2ccccc2)CC1` (configuration not stated), the B-score is reported as -6.91 (active). For `Cc1ccc(NNC(=O)c2c(F)cccc2Cl)cc1Cl`, the B-score was “inactive”. `CCOC(=O)c1c(C)nc2c(c1C)c(=O)oc1ccccc12` was tested, and the B-score was “inactive”. For `COc1ccc(C(=O)NCC(c2ccco2)N2CCc3ccccc32)cc1OC` (configuration not stated), the B-score was “inactive”. In the case of `COc1ccc2oc(C(=O)N(CC(C)C)C3CCS(=O)(=O)C3)c(C)c2c1` (configuration not stated), the B-score is reported as “inactive”. For `Cc1onc(-c2ccccc2Cl)c1C(=O)OCc1nnc(-c2ccccc2)o1`, the B-score was “inactive”. In the case of `CCOCCCN(C)C1CCN(C(=O)c2oc3ccccc3c2NC(=O)COc2cccc(C)c2)CC1`, the B-score is reported as -6.44 (active). With `CC1CC(C)CN(S(=O)(=O)c2ccc(C(=O)NN3CCOCC3)cc2)C1` (configuration not stated) the B-score was “inactive”. In the case of `CCOc1ccc(CC(=O)Nc2ccc(S(=O)(=O)Nc3cc(C)on3)cc2)cc1OCC`, the B-score is reported as “inactive”. `Cc1ccc(N(Cc2ccc(C(=O)Nc3ccccc3C(=O)NCc3ccco3)cc2)S(C)(=O)=O)cc1C` was tested, and the B-score was “inactive”. `CCCCN(C1CCS(=O)(=O)C1)S(=O)(=O)c1ccc(C(C)C)cc1` (configuration not stated) was tested, and the B-score was “inactive”. With `Cc1cccc(-n2ncc(Cl)c(Cl)c2=O)c1` the B-score was -6.46 (active). `O=C(Cn1ncc2c3ccccc3n(Cc3ccccc3)c2c1=O)NCc1ccccn1` was tested, and the B-score was “inactive”. `O=C(CCCn1c(SCC(=O)c2ccccc2)nc2ccccc2c1=O)NCC1CCCO1` (configuration not stated) was tested, and the B-score was “inactive”. For `Cc1cccc(NC(=O)c2nc(S(=O)(=O)Cc3ccccc3)ncc2Cl)c1`, the B-score was “inactive”. `COC(=O)[C@]1(C)N[C@H](c2ccc(-c3ccc(Cl)c(Cl)c3)cc2)[C@@H]2C(=O)N(C)C(=O)[C@@H]21` was tested, and the B-score was “inactive”. With `CC1CCN(c2ccc(C(=O)Nc3nnc(C4CC4)s3)cc2[N+](=O)[O-])CC1` the B-score was “inactive”. For `Nc1nonc1-n1nnc(C(=O)N/N=C/c2ccccc2O)c1CN1CCCC1`, the B-score was “inactive”. With `CCCCOc1ccc(Cl)cc1CSc1nncn1N` the B-score was -4.96 (active). For `CCOc1ccc(/C=C2\SC(=S)N(NC(=O)c3ccncc3)C2=O)cc1OC`, the B-score was -5.15 (active). In the case of `COc1ccc(C(=O)c2c(C)oc3cc([N+](=O)[O-])c(O)c([N+](=O)[O-])c23)cc1`, the B-score is reported as “inactive”. `CC(Oc1ccc2ccccc2c1)C(=O)NNC(=S)NC(=O)c1ccco1` (configuration not stated) was tested, and the B-score was -5.21 (active). `Cc1cccnc1NC(=O)c1cccc(S(=O)(=O)N2CCN(c3ccc(F)cc3)CC2)c1` was tested, and the B-score was -6.97 (active).
